This passage reports outcome and AC50 results from PubChem BioAssay (EPA / NIEHS).

Read-out in assay [1]: sulfotransferase 2A1 (SULT2A1), SULT2A1 (gene 6822)
Nature of the assay: LTEA_HepaRG_SULT2A1: Life Technologies and Expression Analysis (LTEA) Assay for sulfotransferase 2A1 (SULT2A1) using HepaRG (AID 2283531; active means hit-call score of the fitted dose curve at least 0.9, where 1 is the maximum; inactive means score below 0.9). As to conditions: mRNA level, 48 h; actives raise or lower the signal. The gist of the method:
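Cells were plated and cultured 48 h, switched to serum-free induction medium, then dosed in duplicate for 48 h (8 concentrations, max 100 uM). RNA was isolated and SULT2A1 expression measured by qRT-PCR; gain or loss of signal fitted relative to DMSO.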

Read-out in assay [2]: Transforming Growth Factor (TGFA), TGFA (gene 7039)
In words: LTEA_HepaRG_TGFA: Life Technologies and Expression Analysis (LTEA) Assay for Transforming Growth Factor (TGFA) using HepaRG (AID 2283532; active means hit-call score of the fitted dose curve at least 0.9, where 1 is the maximum; inactive means score below 0.9). As to conditions: mRNA level, 48 h; actives raise or lower the signal. The gist of the method: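 Gene expression of TGFA was quantified by qRT-PCR after human HepaRG cells were treated for 48 h with test chemicals (eight concentrations, highest 100 uM, 0.5% DMSO). Activity in either direction was fitted relative to DMSO.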

Read-out in assay [3]: Transforming Growth Factor (TGFB1), TGFB1 (gene 7040)
Nature of the assay: LTEA_HepaRG_TGFB1: Life Technologies and Expression Analysis (LTEA) Assay for Transforming Growth Factor (TGFB1) Transporter using HepaRG (AID 2283533; active means hit-call score of the fitted dose curve at least 0.9, where 1 is the maximum; inactive means score below 0.9). The conditions noted are these: mRNA level, 48 h; actives raise or lower the signal. The essentials:
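Expression change of TGFB1 in human HepaRG cells is measured after a 48 h chemical exposure, up to 100 uM in 0.5% DMSO vehicle. Curves are fitted in both directions relative to the DMSO baseline.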

Read-out in the next assay: TIMP1, TIMP1 (gene 7076)
Nature of the assay: LTEA_HepaRG_TIMP1: Life Technologies and Expression Analysis (LTEA) Assay for TIMP1 using HepaRG (AID 2283534; active means hit-call score of the fitted dose curve at least 0.9, where 1 is the maximum; inactive means score below 0.9;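 further: TaqMan qRT-PCR signal normalized to ACTB GAPDH and POLR2A housekeeping genes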). The conditions noted are these: mRNA level, 48 h; actives raise or lower the signal. The gist of the method: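 We dosed human liver HepaRG cultures for 48 hours with up to 100 uM test chemical and measured TIMP1 expression by qRT-PCR. Activity in either direction is fitted relative to the 0.5% DMSO vehicle.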

Read-out in assay [4]: Tumor necrosis factor receptor 1 (TNFRSF1A), TNFRSF1A (gene 7132)
In words: LTEA_HepaRG_TNFRSF1A: Life Technologies and Expression Analysis (LTEA) Assay for Tumor necrosis factor receptor 1 (TNFRSF1A) using HepaRG (AID 2283535; active means hit-call score of the fitted dose curve at least 0.9, where 1 is the maximum; inactive means score below 0.9). The conditions noted are these: mRNA level, 48 h; actives raise or lower the signal. The essentials:
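Expression of TNFRSF1A in human HepaRG liver cells was measured by qRT-PCR 48 h after chemical dosing (maximum 100 uM). Bidirectional curve fitting used 0.5% DMSO as baseline.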

Read-out in assay [5]: Thyroid Hormone Responsive (THRSP), THRSP (gene 7069)
Nature of the assay: LTEA_HepaRG_THRSP: Life Technologies and Expression Analysis (LTEA) Assay for Thyroid Hormone Responsive (THRSP) using HepaRG (AID 2283536; active means hit-call score of the fitted dose curve at least 0.9, where 1 is the maximum; inactive means score below 0.9). The conditions noted are these: mRNA level, 48 h; actives raise or lower the signal. The gist of the method:
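Cell model: human HepaRG, approx. 100,000 cells/well, 0.5% DMSO vehicle. Exposure lasts 48 h; phenobarbital 1 mM serves as induction positive control. Gene expression is measured by qRT-PCR against three endogenous control genes.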

Read-out in assay [6]: Cellular tumor antigen p53 (Homo sapiens) (UniProt P04637)
In words: LTEA_HepaRG_TP53: Life Technologies and Expression Analysis (LTEA) Assay for Tumor Protein P53 (TP53) using HepaRG (AID 2283537; active means hit-call score of the fitted dose curve at least 0.9, where 1 is the maximum; inactive means score below 0.9). The conditions noted are these: mRNA level, 48 h; actives raise or lower the signal. The gist of the method: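 HepaRG, 48 h exposure, top 100 uM, half-log 8-point, 0.5% DMSO vehicle, duplicates. Read: TP53 mRNA by TaqMan qRT-PCR, normalised to ACTB/GAPDH/POLR2A; bidirectional fit vs DMSO.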

Read-out in assay [7]: UDP glucuronosyltransferase (UGT1A1), UGT1A1 (gene 54658)
In words: LTEA_HepaRG_UGT1A1: Life Technologies and Expression Analysis (LTEA) Assay for UDP glucuronosyltransferase (UGT1A1) using HepaRG (AID 2283538; active means hit-call score of the fitted dose curve at least 0.9, where 1 is the maximum; inactive means score below 0.9). The conditions noted are these: mRNA level, 48 h; actives raise or lower the signal. The essentials: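 Cells are plated, cultured 48 h, switched to serum-free induction medium, then dosed 48 h at eight concentrations (max 100 uM, 0.5% DMSO). RNA is isolated and UGT1A1 expression measured by qRT-PCR; changes versus DMSO are fitted in both directions.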

Read-out in assay [8]: UDP glucuronosyltransferase (UGT1A6), UGT1A6 (gene 54578)
Nature of the assay: LTEA_HepaRG_UGT1A6: Life Technologies and Expression Analysis (LTEA) Assay for UDP glucuronosyltransferase (UGT1A6) using HepaRG (AID 2283539; active means hit-call score of the fitted dose curve at least 0.9, where 1 is the maximum; inactive means score below 0.9). The conditions noted are these: mRNA level, 48 h; actives raise or lower the signal. The essentials:
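Endpoint is UGT1A6 transcript induction or loss in a human liver cell line, quantified by TaqMan qRT-PCR 48 h after dosing. Concentrations ran from 100 uM downward in half-log steps in 0.5% DMSO; activity was fitted in both directions versus vehicle.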

Read-out in assay [9]: X-box binding protein 1 (XBP1), XBP1 (gene 7494)
Nature of the assay: LTEA_HepaRG_XBP1: Life Technologies and Expression Analysis (LTEA) Assay for X-box binding protein 1 (XBP1) using HepaRG (AID 2283540; active means hit-call score of the fitted dose curve at least 0.9, where 1 is the maximum; inactive means score below 0.9). The conditions noted are these: mRNA level, 48 h; actives raise or lower the signal. The gist of the method: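 Human HepaRG monolayers receive test chemical for 48 h across an eight-point half-log series starting at 100 uM. XBP1 mRNA gain or loss is scored against DMSO by qRT-PCR.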

Assay [10] can be described thus: LTEA_HepaRG_LDH_cytotoxicity: Cytotoxicity Assessment in the Life Technologies and Expression Analysis (LTEA) Assay (AID 2283563). The essentials:
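Human HepaRG hepatic cells are treated with test chemicals for 48 h at up to 100 uM in 0.5% DMSO. Cytotoxicity is scored from medium LDH against the vehicle control.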

Assay [11] can be described thus: TOX21_p53_BLA_p2_viability: Viability Assessment in the Tox21 HCT-116 p53 Agonism Beta-lactamase Assay, Phase 2 (AID 2283591).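 Further: compound exposure lasted 16 h at 37 °C; actives lower the ATP signal meaning cytotoxicity.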 The gist of the method:
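HCT-116 p53-bla cells (4000/well) rested 5 h at 37C, then received compounds in DMSO (217-fold dilution) for 16 h at 37C, 5% CO2. After the CCF4 read, CellTiter-Glo was added; ATP luminescence was read after 30 min at room temperature.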

The target of assay [12] is Cellular tumor antigen p53 (Homo sapiens) (UniProt P04637). In words: TOX21_p53_BLA_p2_ratio: Tox21 HCT-116 p53 Agonism Beta-lactamase Assay, Ratio, Phase 2 (AID 2283592). The essentials: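 Cleaved-to-uncleaved substrate ratio (460 vs 530 nm) measured in HCT116 cells with an inducible beta-lactamase reporter linked to p53 activity. Compounds incubated 16 h at 37C before 2 h room-temperature CCF4-AM loading.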

Assay [13] can be described thus: TOX21_p53_BLA_p3_viability: Viability Assessment in the Tox21 HCT-116 p53 Agonism Beta-lactamase Assay, Phase 3 (AID 2283593).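 Further: cells exposed to compound for 16 h before reading.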 The essentials: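 HCT-116 cells (4000/well) rested 5 h at 37C, then got DMSO compounds by pin tool (217-fold dilution) for 16 h at 37C, 5% CO2. After the bla read, CellTiter-Glo was added and luminescence read at 30 min, room temperature.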

Assay [14] deals with Cellular tumor antigen p53 (Homo sapiens) (UniProt P04637). In words: TOX21_p53_BLA_p3_ratio: Tox21 HCT-116 p53 Agonism Beta-lactamase Assay, Ratio, Phase 3 (AID 2283596). The essentials:
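Cells were seeded at 4000/well, rested 5 h at 37C, then dosed with DMSO compound solutions (217-fold dilution) for 16 h. CCF4-AM substrate was loaded for 2 h at room temperature, and the 460/530 nm emission ratio was fitted for gain of signal versus DMSO.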

A short description of assay [15]: TOX21_p53_BLA_p4_viability: Viability Assessment in the Tox21 HCT-116 p53 Agonism Beta-lactamase Assay, Phase 4 (AID 2283597).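 Further: hits lower the luminescence signal meaning cytotoxicity.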 The essentials: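 Viability is taken as cellular ATP: after 16 h compound exposure of HCT116 cells and a 2 h room-temperature CCF4-AM substrate step, CellTiter-Glo reagent is added and luminescence is measured 30 min later.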
Assay [16] deals with Cellular tumor antigen p53 (Homo sapiens) (UniProt P04637). Nature of the assay: TOX21_p53_BLA_p5_ratio: Tox21 HCT-116 p53 Agonism Beta-lactamase Assay, Ratio, Phase 5 (AID 2283599). The gist of the method:
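HCT-116 cells carrying a p53-inducible beta-lactamase reporter were seeded at 4000 cells/well and dosed after 5 h with compound in DMSO (217-fold dilution). After 16 h at 37C, CCF4-AM substrate was added for 2 h, and the 460/530 nm emission ratio was scored as gain-of-signal versus DMSO.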

Assay [17] in a line: TOX21_p53_BLA_p5_viability: Viability Assessment in the Tox21 HCT-116 p53 Agonism Beta-lactamase Assay, Phase 5 (AID 2283600). The essentials: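 Viability is taken from cellular ATP content, measured by luciferase luminescence in the same wells after the beta-lactamase ratio read. Cells are seeded at 4000 per well and exposed to DMSO-dissolved compounds, diluted 217-fold, for 16 h.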

Assay [18] concerns the target Cellular tumor antigen p53 (Homo sapiens) (UniProt P04637). In words: TOX21_p53_BLA_p4_ratio: Tox21 HCT-116 p53 Agonism Beta-lactamase Assay, Ratio, Phase 4 (AID 2283601). The gist of the method:
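HCT116 cells carrying an inducible beta-lactamase reporter were plated at 4000 cells/well, rested 5 h, then exposed to compounds in DMSO (217-fold dilution) for 16 h at 37C. CCF4-AM substrate was loaded 2 h at room temperature; 460/530 nm emission ratio scored gain-of-signal versus DMSO.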

Assay [19] in a line: ATG_XTT_Cytotoxicity: Cytotoxicity Assessment in the Attagene TRANS-FACTORIAL HepG2 Assay (AID 2283584). The essentials:
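Transfect HepG2 with GAL4-UAS reporter units, dose compound, incubate 24 h, then measure viable cell number by XTT. Fit concentration response against DMSO baseline.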

Several values for one entry are separate records, joined by “and”; a condition that tells them apart may be missing. Equal entries are not always repeated. Records with an inconclusive call do not appear. The source holds several records for some structures; these can differ, active in one and inactive in another. Activity calls are given as the source filed them. How the source made its calls, unless noted: active means hit-call score of the fitted dose curve at least 0.9, where 1 is the maximum; inconclusive means response in the unintended direction; inactive means score below 0.9.

Chain of Cellular tumor antigen p53 (Homo sapiens) (P04637 whole entry, looked up): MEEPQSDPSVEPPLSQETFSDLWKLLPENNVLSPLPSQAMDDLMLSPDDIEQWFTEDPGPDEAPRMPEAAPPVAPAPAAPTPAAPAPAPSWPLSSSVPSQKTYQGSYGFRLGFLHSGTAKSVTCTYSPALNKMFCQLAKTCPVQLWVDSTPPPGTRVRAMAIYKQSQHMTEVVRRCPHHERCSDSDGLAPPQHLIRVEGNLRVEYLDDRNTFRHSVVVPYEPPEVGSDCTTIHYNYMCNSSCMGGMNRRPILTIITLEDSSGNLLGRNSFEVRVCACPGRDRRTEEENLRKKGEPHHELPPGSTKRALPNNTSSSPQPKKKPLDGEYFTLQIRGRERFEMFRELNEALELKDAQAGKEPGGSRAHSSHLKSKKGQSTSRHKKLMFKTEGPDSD

The AC50 is the concentration giving half of the maximal activity seen. Turning to `O=C(O)c1ccc([N+](=O)[O-])cc1`, the outcome in assay [1] is “inactive”; in [2], “inactive”; in assay [3], “inactive”; with TIMP1, TIMP1 (gene 7076), “inactive”; in assay [5], “inactive”; in assay [6], “inactive”. Besides, the outcome in [7], in assay [8], in [9], in assay [10], in assay [11] and in [12] was inactive. Besides, the outcome in [13], in assay [14], in assay [15], in [16], in assay [17] and in assay [18] was inactive. The AC50 in assay [4] is 0.646 µM (active).

For the compound `BrC1CCC(Br)C(Br)CCC(Br)C(Br)CCC1Br` (stereo not drawn), the outcome in [19], in assay [13] and in assay [16] was inactive. Besides, the AC50 is 18.1 µM (active) and 18.2 µM (active) in assay [11]; 53.1 µM (active) and 45.9 µM (active) in assay [12]; 15.1 µM (active) in [13]; 65.6 µM (active) and 38.4 µM (active) in assay [14]; 40.1 µM (active) and 19.6 µM (active) in [15]; 63.7 µM (active) and 50.3 µM (active) in assay [18].

Regarding `C=O`, the result in assay [19] was inactive.

Take `NCCNCCN`: the compound was called inactive in [19], in [11], in assay [12], in [13], in assay [14] and in assay [15]. Moreover, the result in assay [16], in [17] and in assay [18] was inactive.

`O=S(=O)(O)NC1CCCCC1`: the result in assay [19] was inactive.

On to `O=C(O)c1ccc(C(=O)O)cc1`, for which the result in assay [19], in assay [11], in assay [12], in assay [13], in assay [14] and in assay [15] was inactive. Also, the result in [16], in assay [17] and in assay [18] was inactive.
